Values joined by “and” are separate entries in the source; they are usually repeats but may differ in a detail not shown here. Equal entries are not always repeated. Results filed as inconclusive are left out. Active and inactive are the calls of the source. Unless noted, the call rests on the fitted dose curve; in most records, active means well fitted curve in either direction with a large enough effect (not every such curve was filed as active); inconclusive means small, poorly fitted or top-dose-only effect, or another doubt; inactive means flat fitted curve, though single readings scatter.
What was measured:
[1] = AP1 Signaling Pathway (AID 357);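 further: ME-180 reporter cells stimulated with EGF at its EC50 level; on the % scale 0 is the no-effect control and ±100 the full control effect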
In short: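 Titration-series screen for positive or negative modulators of EC50 EGF-induced signaling in ME-180 cells carrying an AP-1-driven beta-lactamase reporter. After 5 hours at 37 degrees Celsius, CCF4 460nm/530nm emission ratio gave %Activity; AC50 values derived.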

[2] = target: Cytochrome P450 1A2 (Homo sapiens) (UniProt P05177); assay: p450-cyp1a2 (AID 410; calls by dose curve;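 further: -100% = full effect of reference inhibitor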)
Chain of Cytochrome P450 1A2 (Homo sapiens) (P05177 whole entry, looked up): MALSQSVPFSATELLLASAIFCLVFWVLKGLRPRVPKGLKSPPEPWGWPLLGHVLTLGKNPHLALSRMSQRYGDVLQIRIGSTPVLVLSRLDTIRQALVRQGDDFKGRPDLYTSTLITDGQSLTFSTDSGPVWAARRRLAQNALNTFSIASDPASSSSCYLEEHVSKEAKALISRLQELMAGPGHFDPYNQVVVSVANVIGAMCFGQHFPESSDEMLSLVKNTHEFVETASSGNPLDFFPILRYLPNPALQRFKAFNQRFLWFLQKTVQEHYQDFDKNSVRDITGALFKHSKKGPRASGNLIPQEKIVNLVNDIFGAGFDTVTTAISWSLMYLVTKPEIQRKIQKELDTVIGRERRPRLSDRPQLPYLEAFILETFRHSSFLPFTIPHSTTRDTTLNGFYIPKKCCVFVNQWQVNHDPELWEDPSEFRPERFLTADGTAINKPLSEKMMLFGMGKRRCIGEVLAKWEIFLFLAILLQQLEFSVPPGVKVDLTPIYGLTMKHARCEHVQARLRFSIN
In short: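 Luminescent demethylation readout: Luciferin-ME (100uM, equal to Km) turned over by 20nM CYP1A2 for 60 min at room temperature after NADPH regeneration addition, following 10 min compound preincubation. Normalization used 57 uM furafylline as full inhibition.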

[3] = Stat Signaling Pathway (AID 446);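 further: ME-180 cervical cancer cells given 40 pM IL-6 alongside compound; SIE-controlled beta-lactamase reporter measured as 460/530 nm FRET emission ratio; on the % scale 0 is the no-effect control and ±100 the full control effect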
In short: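 Normalization used AC90 stimulation (300 pM IL-6) and AC90 inhibition (125 nM pan-JAK inhibitor at 40 pM IL-6). The underlying signal is SIE-driven beta-lactamase in ME-180 cells after 5 h IL-6 exposure with compound.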

[4] = target: Glucocorticoid receptor (Homo sapiens) (UniProt P04150); assay: GR-GFP Redistribution (AID 450;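 active means compounds whose dose series gives a full or clear partial fitted curve of increased nuclear translocation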; further: potency means the concentration at half of the fitted maximal effect); details: U2OS GR-GFP nuclear translocation, laser cytometry, 2 h
Chain of Glucocorticoid receptor (Homo sapiens) (P04150 whole entry, looked up, the tested form may be a part): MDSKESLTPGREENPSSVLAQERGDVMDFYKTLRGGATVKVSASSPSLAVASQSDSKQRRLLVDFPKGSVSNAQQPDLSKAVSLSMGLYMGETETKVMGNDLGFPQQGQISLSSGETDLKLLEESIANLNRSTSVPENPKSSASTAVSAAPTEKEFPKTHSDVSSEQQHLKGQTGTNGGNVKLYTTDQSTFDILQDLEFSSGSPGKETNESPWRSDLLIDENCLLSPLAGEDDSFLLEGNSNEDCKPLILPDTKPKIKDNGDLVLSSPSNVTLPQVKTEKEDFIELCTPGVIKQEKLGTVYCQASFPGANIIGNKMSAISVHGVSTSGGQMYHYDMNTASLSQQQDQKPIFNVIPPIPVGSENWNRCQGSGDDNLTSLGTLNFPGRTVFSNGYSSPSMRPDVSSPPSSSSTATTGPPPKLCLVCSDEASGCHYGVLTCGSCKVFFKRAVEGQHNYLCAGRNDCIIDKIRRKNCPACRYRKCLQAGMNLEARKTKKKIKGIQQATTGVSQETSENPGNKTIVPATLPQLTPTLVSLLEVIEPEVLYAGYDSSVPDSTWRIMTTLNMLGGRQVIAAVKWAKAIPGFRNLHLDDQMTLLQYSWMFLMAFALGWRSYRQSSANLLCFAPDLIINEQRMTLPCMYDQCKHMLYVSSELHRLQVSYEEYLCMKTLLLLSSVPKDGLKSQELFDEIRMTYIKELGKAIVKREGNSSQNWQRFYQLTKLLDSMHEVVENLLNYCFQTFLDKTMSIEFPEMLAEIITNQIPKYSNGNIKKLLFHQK

[5] = target: Glucocorticoid receptor (Homo sapiens) (UniProt P04150); assay: GR-EFC Redistribution (AID 451; calls by dose curve; further: potency means the concentration at half of the fitted maximal effect); details: CHO-K1 GR-EFC translocation, beta-gal luminescence, 2 h
In short: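 Translocation of GR-ED fusion to nuclear EA restores b-gal, read by luminescence after 1 h room-temperature detection. Engineered CHO-K1 biosensor cells, 1,000/well, exposed 2 h at 37 C to titrations up to 46 uM final.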

[6] = target: Mitogen-activated protein kinase 10 (Mus musculus) (UniProt Q61831); assay: JNK3 AlphaScreen Assay (AID 530);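 further: kinase came from lysate of stimulated human HepG2 cells; signal reports phosphorylation of biotinylated GST-cJun 1-79 at Ser73 with 10 µM ATP; on the % scale 0 is the no-effect control and ±100 the full control effect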
In short: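 qHTS titrations with 15 min compound pre-incubation before adding ATP (10 uM final). Read-out: AlphaScreen of Ser73-phosphorylated biotin-GST-cJun using HepG2 lysate JNK3 activated by IL-1β and TNFα.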

[7] = target: 3',5'-cyclic-AMP phosphodiesterase 4B (Homo sapiens) (UniProt Q07343); assay: qHTS Assay for Inhibitors of PDE-IV (AID 607; active means well fitted activation curve with a large enough effect in the main read-out, with a control signal flat, not every such curve was filed as active; further: % of control where 0% means no effect)
Chain of 3',5'-cyclic-AMP phosphodiesterase 4B (Homo sapiens) (Q07343 whole entry, looked up): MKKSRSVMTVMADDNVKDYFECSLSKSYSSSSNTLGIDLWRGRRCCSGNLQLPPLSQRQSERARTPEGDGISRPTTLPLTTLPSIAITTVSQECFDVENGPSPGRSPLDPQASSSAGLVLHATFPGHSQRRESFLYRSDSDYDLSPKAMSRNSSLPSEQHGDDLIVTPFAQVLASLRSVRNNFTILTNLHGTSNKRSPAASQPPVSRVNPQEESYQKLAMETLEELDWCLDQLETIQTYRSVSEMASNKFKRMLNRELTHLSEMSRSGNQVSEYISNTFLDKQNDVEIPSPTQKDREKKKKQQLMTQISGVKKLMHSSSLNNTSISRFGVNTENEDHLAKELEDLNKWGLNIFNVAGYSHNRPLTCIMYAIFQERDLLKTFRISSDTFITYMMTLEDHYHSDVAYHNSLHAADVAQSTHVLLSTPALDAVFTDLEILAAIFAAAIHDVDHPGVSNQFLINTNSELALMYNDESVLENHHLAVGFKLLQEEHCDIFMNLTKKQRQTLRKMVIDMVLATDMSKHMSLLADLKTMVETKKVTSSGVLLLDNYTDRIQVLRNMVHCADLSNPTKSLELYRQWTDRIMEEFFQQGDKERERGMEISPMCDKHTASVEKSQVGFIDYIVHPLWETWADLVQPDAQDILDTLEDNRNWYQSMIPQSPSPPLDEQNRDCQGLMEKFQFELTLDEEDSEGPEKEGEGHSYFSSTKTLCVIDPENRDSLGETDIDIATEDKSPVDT
In short: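 HEK293 ACTOne cells with CNG channel (1000/well), endogenous PDE4; membrane potential dye, compounds up to 22.9 uM final. Fluorescence Ex 535/Em 590; RO 20-1724 (100 uM final) as reference.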

[8] = qHTS Assay for Lipid Storage Modulators (AID 1519; calls by dose curve); details: Drosophila S3 cells, BODIPY lipid droplet/cell ratio, laser cytometry, cells loaded with oleic acid; for activity change, negative = inhibition: at 25.7 µM (top of the series)
In short: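 Cells seeded at 5,000 per well were treated with compounds over a concentration series and loaded with oleic acid (400 uM, as added). Lipid droplet fluorescence (488 nm excitation, 500-530 nm channel) was read by laser-scanning cytometry and normalized to 20 uM Triacsin C.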

[9] = target: Ubiquitin carboxyl-terminal hydrolase 1 (Homo sapiens) (UniProt O94782); assay: Inhibitors of USP1/UAF1: Pilot qHTS (AID 504865; active means well fitted curve in the direction sought with a large enough effect; an effect the other way counts as inactive or inconclusive;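 further: rhodamine fluorescence freed from ubiquitin-rhodamine substrate followed over time; top concentration of the series differs between compounds; on the % scale 0 is the no-effect control and ±100 the full control effect; nearly all actives have a fitted effect of over 35% in size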)
Chain of Ubiquitin carboxyl-terminal hydrolase 1 (Homo sapiens) (O94782 whole entry, looked up): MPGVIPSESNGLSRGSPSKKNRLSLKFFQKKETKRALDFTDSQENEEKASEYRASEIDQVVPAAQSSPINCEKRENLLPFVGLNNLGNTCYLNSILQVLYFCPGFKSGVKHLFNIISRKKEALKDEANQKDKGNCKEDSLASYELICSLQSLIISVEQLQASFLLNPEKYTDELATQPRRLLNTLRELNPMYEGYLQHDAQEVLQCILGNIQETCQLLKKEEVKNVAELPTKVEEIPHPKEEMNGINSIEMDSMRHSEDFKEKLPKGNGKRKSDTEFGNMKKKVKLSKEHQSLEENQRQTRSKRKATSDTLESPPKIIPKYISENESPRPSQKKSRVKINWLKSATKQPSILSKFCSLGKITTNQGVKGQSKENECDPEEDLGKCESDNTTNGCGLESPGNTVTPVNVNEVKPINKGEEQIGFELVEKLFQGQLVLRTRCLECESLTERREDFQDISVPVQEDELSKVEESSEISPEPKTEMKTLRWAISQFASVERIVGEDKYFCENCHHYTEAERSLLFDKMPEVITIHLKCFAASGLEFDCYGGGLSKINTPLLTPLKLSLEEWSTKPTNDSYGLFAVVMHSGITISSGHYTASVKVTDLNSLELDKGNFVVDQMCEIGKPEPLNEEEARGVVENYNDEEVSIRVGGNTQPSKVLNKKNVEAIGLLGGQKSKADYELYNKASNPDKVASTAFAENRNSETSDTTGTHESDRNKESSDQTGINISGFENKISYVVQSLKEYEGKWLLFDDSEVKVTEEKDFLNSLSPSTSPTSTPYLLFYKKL
In short: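 1nM USP1/UAF1 + cpd, 15 min RT; start w/ Ub-Rho 150nM final; kinetic FL 480/540 nm, 6 reads q60 s. Buffer 50mM HEPES pH 7.8, 0.5mM EDTA, 1mM TCEP, 0.01% Tween-20, 0.1 mg/ml BSA.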

[10] = NFAT Signaling Pathway (AID 444); details: Jurkat NFAT-bla M1, carbachol, beta-lactamase ratio, 5 h; at 17.2 µM (top of the series);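 further: carbachol stimulus at about its EC50 of 1 µM final; on the % scale 0 is the no-effect control and ±100 the full control effect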
In short: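 Read-out: CCF4 FRET ratio (460 nm/530 nm) after 1 h RT dye loading, used for %activity and AC50 from titration series. Cells: Jurkat NFAT-β-lactamase/M1 line, treated with compound plus 1 uM carbachol for 5 h, 37 °C.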

[11] = target: ATP-dependent 6-phosphofructokinase (Trypanosoma brucei brucei) (UniProt O15648); assay: qHTS Assay to Find Inhibitors of T. brucei phosphofructokinase: hit validation (AID 492961; active means well fitted curve in the direction sought with a large enough effect; an effect the other way counts as inactive or inconclusive)
Chain of ATP-dependent 6-phosphofructokinase (Trypanosoma brucei brucei) (O15648 whole entry, looked up): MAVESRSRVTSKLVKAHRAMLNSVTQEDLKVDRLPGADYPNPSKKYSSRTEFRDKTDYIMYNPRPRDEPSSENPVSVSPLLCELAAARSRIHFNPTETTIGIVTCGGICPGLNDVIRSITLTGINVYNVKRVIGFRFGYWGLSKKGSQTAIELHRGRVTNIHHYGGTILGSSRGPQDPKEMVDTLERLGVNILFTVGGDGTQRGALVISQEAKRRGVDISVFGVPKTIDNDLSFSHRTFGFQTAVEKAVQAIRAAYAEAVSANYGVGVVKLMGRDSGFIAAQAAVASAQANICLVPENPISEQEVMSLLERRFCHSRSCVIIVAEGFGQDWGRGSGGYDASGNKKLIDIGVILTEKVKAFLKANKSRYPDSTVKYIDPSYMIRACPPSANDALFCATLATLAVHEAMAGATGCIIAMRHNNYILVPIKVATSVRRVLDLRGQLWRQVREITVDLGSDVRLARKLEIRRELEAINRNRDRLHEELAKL
In short: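 ADP-Glo luminescence read-out of ADP formed by 1.25 nM PFK from 0.1 mM ATP and 0.5 mM F6P (TEA pH 8.0, 45 min, RT). Compounds titrated; activity normalized to no-enzyme and full-enzyme controls.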

[12] = target: Luciferin 4-monooxygenase (Photinus pyralis) (UniProt P08659); assay: Biochemical firefly luciferase enzyme assay for NPC (AID 624030; active means well fitted curve in the direction sought with a large enough effect; an effect the other way counts as inactive or inconclusive;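 further: purified P. pyralis luciferase at 10 nM with luciferin and ATP substrate; 0% = DMSO and -100% = full luciferase inhibition by PTC124 control; nearly all actives have a fitted effect of over 70% in size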)
Chain of Luciferin 4-monooxygenase (Photinus pyralis) (P08659 whole entry, looked up): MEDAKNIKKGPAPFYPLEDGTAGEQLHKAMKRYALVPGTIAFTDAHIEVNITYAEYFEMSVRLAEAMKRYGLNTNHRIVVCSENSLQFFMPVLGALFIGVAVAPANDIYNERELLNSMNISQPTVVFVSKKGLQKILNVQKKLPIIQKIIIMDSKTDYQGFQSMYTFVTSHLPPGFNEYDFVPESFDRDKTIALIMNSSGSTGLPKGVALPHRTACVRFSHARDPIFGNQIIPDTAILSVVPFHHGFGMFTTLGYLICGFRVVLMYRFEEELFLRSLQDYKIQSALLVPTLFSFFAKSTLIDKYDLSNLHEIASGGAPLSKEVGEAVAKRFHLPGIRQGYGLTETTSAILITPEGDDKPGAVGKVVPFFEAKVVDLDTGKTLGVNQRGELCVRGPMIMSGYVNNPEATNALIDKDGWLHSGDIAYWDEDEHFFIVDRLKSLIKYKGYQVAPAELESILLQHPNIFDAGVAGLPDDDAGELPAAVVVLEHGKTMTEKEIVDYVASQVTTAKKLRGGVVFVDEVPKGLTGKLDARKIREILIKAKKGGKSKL
In short: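 Direct inhibition of firefly luciferase enzyme (10 nM final, 50 mM Tris Acetate) assessed by luminescence within 5 minutes. Percent activity scaled between DMSO and PTC124 positive control, with concentration-effect curves classified by fit quality and response.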

[13] = qHTS profiling for inhibitors of Plasmodium falciparum proliferation (AID 504749; active means well fitted curve in the direction sought with a large enough effect; an effect the other way counts as inactive or inconclusive;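 further: 0% = DMSO vehicle and full inhibition = artemisinin control; nearly all actives have a fitted effect of over 60% in size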); details: P. falciparum in erythrocytes, SYBR Green DNA, 72 h, at 12.8 µM (top of the series)
In short: (§1)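 SYBR Green fluorescence of parasite DNA, read after lysis and overnight dark incubation, measured growth over 72 h in erythrocyte culture at 0.3% parasitemia and 2.5% hematocrit. Data normalised to DMSO and 0.29 uM artemisinin, with plate-drift correction.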

C2A = assay: as above; details: P. falciparum in erythrocytes, SYBR Green DNA, 72 h; series mostly up to 28.7 µM
In short: as §1

CP192 = assay: as above; details: P. falciparum in erythrocytes, SYBR Green DNA, 72 h; series mostly up to 28.7 µM
In short: as §1

CP211 = assay: as above; details: P. falciparum in erythrocytes, SYBR Green DNA, 72 h; series mostly up to 28.7 µM
In short: as §1

CP266 = assay: as above; details: P. falciparum in erythrocytes, SYBR Green DNA, 72 h; series mostly up to 12.8 µM
In short: as §1

CP315 = assay: as above; details: P. falciparum in erythrocytes, SYBR Green DNA, 72 h; series mostly up to 28.7 µM
In short: as §1

CP329 = assay: as above; details: P. falciparum in erythrocytes, SYBR Green DNA, 72 h; series mostly up to 28.7 µM
In short: as §1

FAB9 = assay: as above; details: P. falciparum in erythrocytes, SYBR Green DNA, 72 h; series mostly up to 28.7 µM
In short: as §1

[14] = measured here: cell count channel max response
[15] = measured here: lipid channel max response

CO[C@@H](C)[C@](O)(C(=O)OCC1=CCN2CC[C@@H](O)[C@H]12)C(C)C
-11.3%: max response [8, 14]
-10.6%: max response [8, 15]
inactive: outcome [1] | Potency [2] | outcome [3] | Potency [4] > 20.6 µM | Potency [5] > 20.6 µM | outcome [6] | Potency [7] | activity change, negative = inhibition [8] -0.0062% | Potency [9]

CS(=N)(=O)CC[C@@H](N)C(=O)O (some centres not stated)
16.1%: max response [8, 14]
inactive: outcome [1] | Potency [2] | outcome [3] | Potency [4] > 46 µM and > 20.6 µM | Potency [5] > 46 µM and > 20.6 µM | outcome [6] | Potency [7] | activity change, negative = inhibition [8] 0.596% | Potency [9]
16%: max response [8, 15]

CN(C)[C@@H]1C(=O)C(C(N)=O)=C(O)[C@]2(O)C(=O)C3=C(O)c4c(O)ccc(Cl)c4[C@](C)(O)[C@H]3C[C@@H]12
inactive: outcome [1] | activity change, negative = inhibition [10] -5.59% | outcome [3] | Potency [4] > 20.6 µM | Potency [5] > 20.6 µM | outcome [6] | Potency [7] | activity change, negative = inhibition [8] 0.321% | Potency [11] | Potency [12] | activity, negative = inhibition ([13]; parasite line A) -8.57% | activity, negative = inhibition ([13]; parasite line B) -7.26% | Potency (C2A) | Potency (CP192) | Potency (CP211) | Potency (CP266) | Potency (CP315) | Potency (CP329) | Potency (FAB9)
-2.07%: max response [8, 14]
-2.35%: max response [8, 15]

CC[C@]1(c2cccc(O)c2)CCCCN(C)C1
-13.2%: max response [8, 14]
inactive: outcome [1] | Potency [2] | outcome [3] | Potency [4] > 20.6 µM | Potency [5] > 20.6 µM | outcome [6] | Potency [7] | activity change, negative = inhibition [8] -0.585% | Potency [11] | Potency [9] | Potency [12] | activity, negative = inhibition ([13]; parasite line A) -7.81% | Potency (C2A) | Potency (CP266) | Potency (CP315) | Potency (FAB9)
-11.2%: max response [8, 15]

CN1CCC2=C[C@H](O)[C@@H]3OC(=O)c4cc5c(cc4[C@H]3[C@H]21)OCO5
inactive: outcome [1] | activity change, negative = inhibition [10] -12.8% | outcome [3] | Potency [4] > 20.6 µM | Potency [5] > 20.6 µM | outcome [6] | Potency [7] | activity change, negative = inhibition [8] 0.357% | Potency [9]
-1.93%: max response [8, 15]
-2.84%: max response [8, 14]

C[C@H]1CC[C@@]2(NC1)O[C@@H]1C[C@H]3[C@@H]4CC[C@@H]5C[C@@H](O)CC[C@@]5(C)[C@@H]4CC[C@]3(C)[C@@H]1[C@@H]2C
-2.87%: max response [8, 15]
inactive: outcome [1] | Potency [2] | activity change, negative = inhibition [10] 1.76% | outcome [3] | outcome [6] | Potency [7] | activity change, negative = inhibition [8] -2.33% | Potency [9]
0.178%: max response [8, 14]

COC1=C[C@H]2C3=C([C@H]2C1=O)[C@H](NC(C)=O)CCc1cc(OC)c(OC)c(OC)c13
1.69%: max response [8, 14]
inactive: outcome [1] | Potency [2] | Potency [4] > 20.6 µM | Potency [5] > 20.6 µM | outcome [6] | Potency [7] | activity change, negative = inhibition [8] 0.263% | Potency [9]
2.18%: max response [8, 15]
